LEDGF integ inh: blocks HIV-1 LEDGF/p75-dependent DNA integration | TR-FRET IN-LEDGF/p75 DNA integration, Eu/Cy5 | inhibition, % at 3.7 µM | 370,000 compounds, 0.64% hits | AID 743269;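 active means inhibition above the screen-wide mean plus 3 SD, cut at about 13% in these data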;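 further: signal is the Cy5 over europium emission ratio at 671 and 618 nm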
UHRF1 binding: blocks human UHRF1 binding to methylated DNA. Q96T88. UHRF1 binding to methylated oligo, TR-FRET. inhibition, % at 4.4 µM. 370,000 compounds, 0.75% hits. AID 687016; in the data active means inhibition above about 21%;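 further: UHRF1 SRA domain binding a hemimethylated CpG hairpin DNA probe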
MBD2 inh: MBD2-methylated oligo binding inhibition | Q9UBB5 | TR-FRET, MBD2 binding to methylated oligonucleotide | inhibition, % at 4.4 µM | 370,000 compounds, 0.31% hits | AID 686964; in the data active means inhibition above about 13%
PRMT1 FP inh: PRMT1 (human) inhibition, primary screen; Q99873; recombinant PRMT1, activity-based probe fluorescence polarization; inhibition, % at 2.79 µM; 370,000 compounds, 1.3% hits; AID 652257;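 active means inhibition above about 21% made by adding two undisclosed values, limit read from the data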
Target sequence (Q99873 whole entry, looked up): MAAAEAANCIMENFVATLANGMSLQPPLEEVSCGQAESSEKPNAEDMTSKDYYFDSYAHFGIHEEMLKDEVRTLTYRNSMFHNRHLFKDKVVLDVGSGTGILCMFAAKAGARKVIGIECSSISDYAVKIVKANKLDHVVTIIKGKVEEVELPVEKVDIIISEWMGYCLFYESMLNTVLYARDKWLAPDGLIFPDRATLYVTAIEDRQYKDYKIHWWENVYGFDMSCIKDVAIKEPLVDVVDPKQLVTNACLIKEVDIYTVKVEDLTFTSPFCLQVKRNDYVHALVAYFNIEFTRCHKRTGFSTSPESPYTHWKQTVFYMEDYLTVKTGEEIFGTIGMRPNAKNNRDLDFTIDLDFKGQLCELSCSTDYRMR
IN multimer up: HIV-1 integrase multimerization activation, counter-screen | shares compounds with LEDGF integ inh | TR-FRET HIV-1 integrase multimerization, biochemical | activation, % at 7.7 µM | 2,000 compounds, 17% hits | AID 1053131; in the data active means activation above about 8.9%
TR-FRET interf: counter-screen for LEDGF/p75 integration inhibitors: TR-FRET optical interference. inhibition, % at 7.7 µM. 2,000 tested, under 10 active. shares compounds with LEDGF integ inh. AID 1053135. TR-FRET optical interference counterscreen, HIV-1 IN multimerization;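 active means inhibition above the mean over all tested compounds plus 3 SD, which no compound reached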
IN-LEDGF confirm: LEDGF/p75-dependent HIV-1 integration inhibition, confirmation. AID 1053136. 2,000 compounds, 36% hits. inhibition, % at 3.7 µM. shares compounds with LEDGF integ inh. TR-FRET LEDGF/p75-dependent HIV-1 integration, biochemical; in the data active means inhibition above about 14%
Numbers stand for hits. Sampled rows, rich in hits. Any-hit rate of the full collection: about 2.5%.

Results for O=C(Nc1cccc(C2=NCCN2)c1)Nc1cccc(C2=NCCN2)c1 ?
LEDGF integ inh: 18; UHRF1 binding: inactive; MBD2 inh: inactive; PRMT1 FP inh: inactive; IN multimer up: inactive; TR-FRET interf: inactive; IN-LEDGF confirm: 18

What do the screens show for `COC(=O)C(C(=O)OC)C1CCCCC1NS(=O)(=O)c1ccc(C)cc1` (configuration not stated)?
LEDGF integ inh: inactive; UHRF1 binding: inactive; MBD2 inh: inactive; PRMT1 FP inh: inactive

What do the screens show for `O=C(CSc1nc2ccccc2[nH]1)NC1CCS(=O)(=O)C1` (configuration not stated)?
LEDGF integ inh: 37; UHRF1 binding: inactive; MBD2 inh: inactive; PRMT1 FP inh: inactive; IN multimer up: inactive; TR-FRET interf: inactive; IN-LEDGF confirm: inactive

How did O=C(CNc1cccc([N+](=O)[O-])c1)NC(=O)NC1CCCCC1 do in these assays?
LEDGF integ inh: inactive; UHRF1 binding: inactive; MBD2 inh: inactive; PRMT1 FP inh: inactive

How did COc1ccc(C(C(=O)Nc2ccc3c(c2)OCCO3)n2c(=O)c(-c3ccco3)nc3ccccc32)cc1 (configuration not stated) do in these assays?
LEDGF integ inh: inactive; UHRF1 binding: inactive; MBD2 inh: inactive; PRMT1 FP inh: inactive

Results for Cc1ccc(CN2C(=O)C(CC(C)C)Nc3ncnc(N4CCN(c5ccccn5)CC4)c32)cc1 (configuration not stated) ?
LEDGF integ inh: 91; UHRF1 binding: inactive; MBD2 inh: inactive; PRMT1 FP inh: inactive; IN multimer up: inactive; TR-FRET interf: inactive; IN-LEDGF confirm: inactive

How did CSc1ncccc1C(=O)N1CCCC(C(=O)c2ccc3ccccc3c2)C1 (configuration not stated) do in these assays?
LEDGF integ inh: 15.1; UHRF1 binding: inactive; MBD2 inh: inactive; PRMT1 FP inh: inactive; IN multimer up: inactive; TR-FRET interf: inactive; IN-LEDGF confirm: inactive

How did CCCCCCN1CCN(C2CN(CCCC)S(=O)(=O)C2)CC1 (configuration not stated) do in these assays?
LEDGF integ inh: inactive; UHRF1 binding: inactive; MBD2 inh: inactive; PRMT1 FP inh: inactive

Results for CCc1ccccc1-n1c(SCC(=O)NC)nnc1-c1cccnc1 ?
LEDGF integ inh: 22; UHRF1 binding: inactive; MBD2 inh: inactive; PRMT1 FP inh: inactive; IN multimer up: inactive; TR-FRET interf: inactive; IN-LEDGF confirm: inactive

How did CSc1ccc(S(=O)(=O)NCC(=O)OCC(=O)NCc2cccs2)cc1[N+](=O)[O-] do in these assays?
LEDGF integ inh: inactive; UHRF1 binding: inactive; MBD2 inh: inactive; PRMT1 FP inh: inactive

Results for CCC(C)(C)c1ccc(OCCCC[n+]2cccc(C)c2)c(C(C)(C)CC)c1 ?
LEDGF integ inh: inactive; UHRF1 binding: inactive; MBD2 inh: inactive; PRMT1 FP inh: inactive

What do the screens show for `Cc1noc(C)c1C(=O)Nc1ccccc1-c1ccccc1`?
LEDGF integ inh: 27; UHRF1 binding: inactive; MBD2 inh: inactive; PRMT1 FP inh: inactive; IN multimer up: inactive; TR-FRET interf: inactive; IN-LEDGF confirm: inactive

How did O=C(CCSCc1cccc(Cl)c1)NCCC1=CCCCC1 do in these assays?
LEDGF integ inh: inactive; UHRF1 binding: inactive; MBD2 inh: inactive; PRMT1 FP inh: inactive

Results for O=C(NC(=S)N(CCc1ccccc1)CCc1ccccc1)c1ccco1 ?
LEDGF integ inh: 15; UHRF1 binding: inactive; MBD2 inh: inactive; PRMT1 FP inh: inactive; IN multimer up: inactive; TR-FRET interf: inactive; IN-LEDGF confirm: 20

Results for N=C(N)c1ccc(N)cc1 ?
LEDGF integ inh: inactive; UHRF1 binding: inactive; MBD2 inh: inactive; PRMT1 FP inh: inactive

What do the screens show for `COc1cc(CCNC2=CC(=O)c3ncccc3C2=O)ccc1O`?
LEDGF integ inh: 29; UHRF1 binding: inactive; MBD2 inh: inactive; PRMT1 FP inh: inactive; IN multimer up: inactive; TR-FRET interf: inactive; IN-LEDGF confirm: 60

Results for O=C(CC(Nc1cccc(Cl)c1Cl)C(=O)OCC(=O)c1cccs1)c1ccccc1 (configuration not stated) ?
LEDGF integ inh: inactive; UHRF1 binding: inactive; MBD2 inh: inactive; PRMT1 FP inh: inactive

What do the screens show for `CC1(C(=O)NCc2ccccc2)Cc2c(-c3ccc(C(N)=O)cc3)ccnc2O1` (configuration not stated)?
LEDGF integ inh: inactive; UHRF1 binding: inactive; MBD2 inh: inactive; PRMT1 FP inh: inactive

How did O=C(CC1CC2CCC1C2)Nc1nc(-c2ccccn2)cs1 (configuration not stated) do in these assays?
LEDGF integ inh: 16; UHRF1 binding: inactive; MBD2 inh: inactive; PRMT1 FP inh: inactive; IN multimer up: inactive; TR-FRET interf: inactive; IN-LEDGF confirm: inactive

Results for COc1cccc(NC(=O)N2CCC(C(=O)Nc3ccc(C)cc3C)CC2)c1 ?
LEDGF integ inh: 38; UHRF1 binding: inactive; MBD2 inh: inactive; PRMT1 FP inh: inactive; IN multimer up: inactive; TR-FRET interf: inactive; IN-LEDGF confirm: inactive

What do the screens show for `O=C(CCN1CCOCC1)N1c2ccccc2Sc2ccc(Cl)cc21`?
LEDGF integ inh: 17; UHRF1 binding: inactive; MBD2 inh: inactive; PRMT1 FP inh: inactive; IN multimer up: inactive; TR-FRET interf: inactive; IN-LEDGF confirm: inactive

How did CCCC(C)NC(=O)Cc1ccc(S(=O)(=O)N2CCOCC2)s1 (configuration not stated) do in these assays?
LEDGF integ inh: inactive; UHRF1 binding: inactive; MBD2 inh: inactive; PRMT1 FP inh: inactive

Results for CC1(c2nc3ccccc3[nH]2)CCC(=O)N1Cc1ccc(F)cc1 (configuration not stated) ?
LEDGF integ inh: inactive; UHRF1 binding: inactive; MBD2 inh: inactive; PRMT1 FP inh: inactive

Results for CCN(CC(=O)Nc1c(F)cccc1F)C(=O)C1CC(=O)N(CCc2ccccc2)C1 (configuration not stated) ?
LEDGF integ inh: 34.8; UHRF1 binding: inactive; MBD2 inh: inactive; PRMT1 FP inh: inactive; IN multimer up: inactive; TR-FRET interf: inactive; IN-LEDGF confirm: inactive

Results for Cc1cc([N+](=O)[O-])ccc1NC(=O)Cc1ccc(F)cc1 ?
LEDGF integ inh: 85; UHRF1 binding: inactive; MBD2 inh: inactive; PRMT1 FP inh: inactive; IN multimer up: inactive; TR-FRET interf: inactive; IN-LEDGF confirm: inactive

Results for COc1cc(C2C3=C(COC3=O)Oc3cc4c(cc32)OCO4)cc(OC)c1O (configuration not stated) ?
LEDGF integ inh: 23; UHRF1 binding: inactive; MBD2 inh: inactive; PRMT1 FP inh: inactive; IN multimer up: inactive; TR-FRET interf: inactive; IN-LEDGF confirm: inactive

Results for CC1CCCC(C)N1/N=C/c1ccc([N+](=O)[O-])cc1 (configuration not stated) ?
LEDGF integ inh: inactive; UHRF1 binding: inactive; MBD2 inh: inactive; PRMT1 FP inh: inactive

What do the screens show for `CSc1nnc(NC(=O)c2cccc(S(=O)(=O)N3CCOCC3)c2)s1`?
LEDGF integ inh: inactive; UHRF1 binding: inactive; MBD2 inh: inactive; PRMT1 FP inh: inactive

How did CN(C)/C=N/c1ncn(-c2ncc(C(F)(F)F)cc2Cl)n1 do in these assays?
LEDGF integ inh: 17; UHRF1 binding: inactive; MBD2 inh: inactive; PRMT1 FP inh: inactive; IN multimer up: inactive; TR-FRET interf: inactive; IN-LEDGF confirm: inactive

Source: PubChem BioAssay
